HCMV inh: qHTS Assay for inhibitors of the human cytomegalovirus (HCMV); HFF cells, HCMV-luciferase reporter, 72 h; stronger effect = lower value; activity change, negative = inhibition, % at 57.5 µM; actives 4.5% (n = 410,000); AID 1259415, 2018; in the data active = activity change below about -60%; inconclusive = no clear call, values can overlap the other calls; inactive = above about -39%
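Two compound doses tested in HFFs infected with HCMV-luciferase, MOI 1 PFU/cell, 72 h at 37C. Lysate luminescence read with OneGlo; data normalized against buffer-only and 10uM Salinomycin inhibitor controls.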
AmpC inh detg: qHTS Inhibitors of AmpC Beta-Lactamase (assay with detergent); AmpC hydrolysis of nitrocefin, absorbance 480 nm, 0.01% Triton; AID 485294, 2010; actives 0.041% (n = 370,000); Potency, µM (highest dose often 114 µM), for inactives: at the top dose activity change, negative = inhibition, actives largely listed as inhibitors;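 also: potency is read from the fitted curve at half-maximal effect; 0% = no-compound wells and -100% = no-enzyme wells; nearly all actives have a fitted effect of over 25% in size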
Target sequence (P00811 whole entry, looked up): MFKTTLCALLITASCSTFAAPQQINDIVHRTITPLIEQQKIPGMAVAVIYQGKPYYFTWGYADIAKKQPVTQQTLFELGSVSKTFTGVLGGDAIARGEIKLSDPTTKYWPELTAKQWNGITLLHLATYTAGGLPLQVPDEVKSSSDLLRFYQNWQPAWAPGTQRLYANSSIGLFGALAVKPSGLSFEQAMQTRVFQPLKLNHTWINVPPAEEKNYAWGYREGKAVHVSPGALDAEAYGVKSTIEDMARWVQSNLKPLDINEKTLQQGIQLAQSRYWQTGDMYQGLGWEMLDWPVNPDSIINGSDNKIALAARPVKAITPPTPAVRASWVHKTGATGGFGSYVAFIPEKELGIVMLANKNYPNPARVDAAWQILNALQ
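AmpC (5.3 nM in the dispensed reagent) in 20 mM phosphate pH 7.0 with 0.01% (detergent screen) or 0.0001% Triton X-100 was preincubated with compounds for 15 min at room temperature. Nitrocefin was then added from an 800 uM solution, and hydrolysis was followed at 480 nm.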
AmpC no deterg: qHTS Inhibitors of AmpC Beta-Lactamase (assay without detergent). AID 485341, 2010. AmpC nitrocefin hydrolysis, absorbance 480 nm, 0.0001% Triton. P00811. Potency, µM (highest dose often 57.1 µM), inactives show top-dose activity change, negative = inhibition, most hits filed as inhibitors. actives 0.52% (n = 330,000);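 also: potency is read from the fitted curve at half-maximal effect; plate controls were no compound for no effect and no enzyme for full effect; nearly all actives have a fitted effect of over 20% in size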
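AmpC (5.3 nM in the dispensed reagent) in 20 mM phosphate pH 7.0 with 0.01% (detergent screen) or 0.0001% Triton X-100 was preincubated with compounds for 15 min at room temperature. Nitrocefin was then added from an 800 uM solution, and hydrolysis was followed at 480 nm.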
HCV inhibitor: qHTS Assay for Inhibitors of Hepatitis C Virus (HCV). Huh7.5.1 HCVcc-Cre infection, luciferase reporter, 44 h. Potency, µM (doses to about 41.8 µM), for the others: at the top dose activity change, negative = inhibition, usual class: inhibitors. actives 3.4% (n = 340,000). AID 651820, 2012; also: potency is read from the fitted curve at half-maximal effect
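Luciferase read-out (15 sec integration) after a 15 min room-temperature substrate step quantifies HCVcc-Cre infection. Cells, 1,000 per well, had compound added 4 h post-plating, then virus at ~0.5 moi, and were cultured 44 h.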
FMDV inh: High Throughput Screening for Foot and Mouth Disease Virus Antivirals; FMDV antiviral cell-based qHTS; Potency, µM (top dose mostly 57.9 µM), inactives show top-dose activity change, negative = inhibition, usual class: inhibitors; actives 1.2% (n = 410,000); AID 1159524, 2015; calls by dose curve; tested in HEK293T cells; also: read-out not given here; potency is read from the fitted curve at half-maximal effect; nearly all actives have a fitted effect of over 45% in size
Starred values were filed as active, the others as inactive; ? = inconclusive; · = not tested or not shown; ! = repeats disagree; [ ] = another dose, or the depositor's remark. Compounds with a hit are over-represented: about 7.3% of the library has one in this group of screens. Unless noted, calls follow the shape of the dose curve; as a rule, active = well fitted curve in the direction sought with a large enough effect; inconclusive = small, poorly fitted or top-dose-only effect, or another doubt; inactive = no such curve, though single readings can be large; an effect the other way counts as inactive or inconclusive. Unless noted, % is scaled to controls: 0 for no effect and ±100 for the full control effect.

SMILES	HCMV inh	AmpC inh detg	AmpC no deterg	HCV inhibitor	FMDV inh
COC(=O)[C@]12C[C@H](CC(=O)NCc3cccs3)C(=O)N(Cc3ccccc3)C1=C[C@H](C(C)C)O[C@@H]2C1CC1	-71*	·	·	·	·
CNC(=O)c1ccsc1NC(=O)c1ccc(S(=O)(=O)N2CCCc3ccccc32)cc1	-62*	0%	-14%	10µM*	?
C[C@]12CCC(=O)C[C@@H]1CC[C@@H]1[C@@H]2CC[C@]2(C)[C@@H](O)CC[C@@H]12	-61*	·	-2%	-10%	?
O=C(CCl)N1c2ccccc2CCc2ccccc21	-102*	2%	-1%	·	·
Cc1ccc(NCCCCO)cc1C	-10	2%	-23%	8%	24%
Cc1cccc2c1-c1sc(C(=O)NCCCN3CCCC(C)C3)cc1CO2 (stereo not given)	-23	?	43%	11µM*	-11%
O=C(NC(=O)c1csnn1)Nc1ccccc1Cl	-83*	7%	-38%	8%	22%
CC(C)(C)c1ccc(C(=O)NCC(c2cccs2)S(=O)(=O)c2ccc(F)cc2)cc1 (stereo not given)	-31	0%	·	·	20µM*
COc1ccc(C(=O)Nc2cccc(-c3cn4ccsc4n3)c2)c(OC)c1	-37	-6%	·	·	17%
CC1CCc2onc(C(=O)N3CCN(c4ccc(Cl)cc4)CC3)c2C1 (stereo not given)	-74*	18%	·	·	-25%
CCc1ccc(-n2nc3ccc(NC(=O)c4cc(Cl)c(OC)c(Cl)c4)cc3n2)cc1	10	-1%	·	·	-21%
CN(C(=O)c1cccc(NC(=O)Cc2cccc([N+](=O)[O-])c2)c1)C1CCCC1	-18	·	-2%	?	?
CC1CCN(C(=O)Cn2c3ccc(F)cc3c3nc4n(c(=O)c32)CCCS4)CC1	-38	-1%	-1%	?	?
CCC(=O)c1ccc(OCC(O)CN(C)C2CCCCC2)cc1 (stereo not given)	25	-9%	-23%	?	0%
O=C(c1ccccc1)c1ccccc1N1C(=O)C=CC1=O	-93*	?	-3%	?	?
O=c1[nH]c2ccccc2n1C1CCN(C(CCc2ccccc2)c2nnnn2-c2ccc3c(c2)OCCO3)CC1 (stereo not given)	-104*	·	·	·	25µM*
CC(=O)Nc1sc(C)c(C)c1C(=O)OCC(=O)N(CC(C)C)c1c(N)n(Cc2ccccc2)c(=O)[nH]c1=O	-31	-14%	-2%	5µM*	-10%
Cc1cc(NC(=O)CCC(=O)N(c2ccccc2)C2(C(=O)NC3CCCCC3)CCCC2)no1	-77*	-12%	78%	?	-25%
CN(CC(=O)Nc1ccc(Cl)c(C(F)(F)F)c1)C(=O)Cc1n[nH]c(=O)c2ccccc12	-73*	-16%	61%	?	?
Cc1ccc(S(=O)(=O)c2nc(-c3cccs3)oc2SCC(=O)Nc2cc(C)cc(C)c2)cc1	-11	?	·	·	-13%
CCc1ccc(-c2nc(CN3CCC(C(=O)NCc4ccccc4OC)CC3)c(C)o2)cc1	-38	-1%	151%	10µM*	?
Cn1c(CNc2ccccn2)c(C#N)c2ccccc21	14	3%	-12%	11µM*	0%
COc1cc(C(=O)N(C)CCOc2ccccc2)ccc1OCC(=O)Nc1cccc(C(F)(F)F)c1	-69*	-6%	164%	2.8µM*	?
CC(C)CN(C(=O)COC(=O)C12CC3CC(CC(O)(C3)C1)C2)c1c(N)n(Cc2ccccc2)c(=O)[nH]c1=O	?	·	·	·	-2%
COc1cc(-c2ccc(Cl)cn2)cc2c1OCCN(S(=O)(=O)C[C@]13CC[C@H](CC1=O)C3(C)C)C2	·	·	·	·	-3%
SMILES	HCMV inh	AmpC inh detg	AmpC no deterg	HCV inhibitor	FMDV inh
COC(=O)[C@H](CCSC)NC(=O)[C@@H](Cc1cnc[nH]1)NC(=O)OCc1ccccc1	·	0%	-3%	11%	-9%
CC1CCc2nc(NC(=O)c3ccc(S(=O)(=O)N4CCCc5ccccc54)cc3)sc2C1 (stereo not given)	-87*	-5%	-45%	?	?
CCc1nnc(NC(=O)c2ccc(S(=O)(=O)N(C)c3ccccc3)cc2)o1	-75*	0%	-28%	7.1µM*	0%
Nc1ccc2c(c1)C(=O)c1ccccc1C2=O	27	-3%	-20%	?	84%
CCCCn1c(NC(=O)c2ccco2)c(S(=O)(=O)c2ccc(C)cc2)c2nc3ccccc3nc21	1	-13%	-36%	-4%	-15%
O=C(O)CN1C(=O)/C(=C\c2cc(Br)ccc2OCc2ccc([N+](=O)[O-])cc2)SC1=S	15	-4%	20µM*	13%	-3%
CC(NC(=O)COC(=O)CCC(=O)c1ccc(F)cc1)c1ccccc1 (stereo not given)	-22	·	10%	-2%	-19%
O=S(=O)(N1CCCCC1)N1CCN(CC(O)COc2ccc3cc(Br)ccc3c2)CC1 (stereo not given)	?	-5%	33%	?	?
CO[C@H]1[C@H](NC(=O)c2ccsc2)c2ccccc2C12CCN(Cc1c(O)ccc3ccccc13)CC2	·	·	·	·	13%
Cc1cc(C)c(NS(=O)(=O)c2cc(-c3onc(C)c3C)ccc2C)c(C)c1	-62*	1%	·	·	4%
CC(C)c1ccc(N2C(=O)CS(=O)(=O)C23C(=O)N(Cc2cccc(F)c2)c2ccccc23)cc1 (stereo not given)	-26	-3%	·	·	-20%
CN1CCc2nc(SCc3ccccc3Br)c(C#N)cc2C1	-20	7%	32%	7.9µM*	-2%
CCOc1ccc(NC(=O)CN2CCN(CC(=O)Nc3ccccc3OCC)CC2)cc1	0	18%	·	·	?
CN(C)S(=O)(=O)N1CCN(CC(O)COc2ccc3cc(Br)ccc3c2)CC1 (stereo not given)	-13	-6%	185%	32µM*	-29%
CC(C)(C)OC(=O)N1Cc2ccccc2C[C@H]1C(=O)NCC(=O)NCC1CCCO1 (stereo not given in full)	-26	-5%	11%	10%	-9%
NC(=O)c1ccccc1NC(=O)CN1CCN(Cc2ccccc2)CC1	16	?	-17%	3%	-19%
COc1ccc(-n2nnnc2SCC(=O)N2CCOCC2)cc1	79	?	0.89µM*	7%	28%
COc1ccc(Cl)cc1Nc1nc(N)c2ccccc2n1	84	-18%	-48%	14µM*	9%
O=C(Nc1ccc2oc(-c3ccncc3)nc2c1)c1cccs1	-11	-3%	-10%	?	0%

Bioassay records from PubChem BioAssay.
